KCNQ2 pot = potentiators of rat KCNQ2 potassium channel. Potassium voltage-gated channel subfamily KQT member 2 (Rattus norvegicus), O88943. CHO-K1 KCNQ2, FluxOR thallium flux fluorescence; hits give high values. B-score at 10 µM. 310,000 compounds, 0.54% hits;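 active means fluorescence ratio B-score at least 3 SD of library B-scores, with initial fluorescence B-score within 3 of them, cut at about 5.3 in these data; same plate scores as AID 2156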;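 further: B-score of peak minus minimum over baseline fluorescence ratio after K+ and Tl+ stimulus; positive B-score means potentiation of KCNQ2 with more thallium influx and brighter signal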
KCNQ2 block = rat KCNQ2 potassium channel inhibitors, primary screen, cell-based, CHO-K1, FluxOR thallium flux, B-score; 310,000 compounds, 1.1% hits; 20 min; hits give low values; Potassium voltage-gated channel subfamily KQT member 2 (Rattus norvegicus), O88943; B-score at 10 µM;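 active means fluorescence ratio B-score at most minus 3 library SDs, with starting brightness B-score within 2 library SDs, cut at about -5.5 in these data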
KCNQ2 inh conf = rat KCNQ2 potassium channel inhibitors, confirmation, cell-based, thallium flux | AID 493025, 2011 | 1,000 compounds, 57% hits | KCNQ2-expressing cells, inhibition; hits give low values | shares compounds with KCNQ2 block | activity change, negative = inhibition, % at 10 µM
KCNQ1 spec = human KCNQ1 channel inhibition, counter-screen for KCNQ2 inhibitor project, cell-based, FluxOR thallium flux; activity change, negative = inhibition, % at 10 µM; AID 493026, 2011; KCNQ1-expressing cells, FluxOR thallium flux fluorescence; hits give low values; shares compounds with KCNQ2 block; 1,000 compounds, 15% hits;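 active means activity change at least 3 SD of negative controls below their mean in both duplicate wells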;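 further: CHO cells stably transfected with KCNQ1 and depolarized by potassium stimulus; peak minus minimum fluorescence over baseline after thallium addition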
Target sequence (P51787 whole entry, looked up): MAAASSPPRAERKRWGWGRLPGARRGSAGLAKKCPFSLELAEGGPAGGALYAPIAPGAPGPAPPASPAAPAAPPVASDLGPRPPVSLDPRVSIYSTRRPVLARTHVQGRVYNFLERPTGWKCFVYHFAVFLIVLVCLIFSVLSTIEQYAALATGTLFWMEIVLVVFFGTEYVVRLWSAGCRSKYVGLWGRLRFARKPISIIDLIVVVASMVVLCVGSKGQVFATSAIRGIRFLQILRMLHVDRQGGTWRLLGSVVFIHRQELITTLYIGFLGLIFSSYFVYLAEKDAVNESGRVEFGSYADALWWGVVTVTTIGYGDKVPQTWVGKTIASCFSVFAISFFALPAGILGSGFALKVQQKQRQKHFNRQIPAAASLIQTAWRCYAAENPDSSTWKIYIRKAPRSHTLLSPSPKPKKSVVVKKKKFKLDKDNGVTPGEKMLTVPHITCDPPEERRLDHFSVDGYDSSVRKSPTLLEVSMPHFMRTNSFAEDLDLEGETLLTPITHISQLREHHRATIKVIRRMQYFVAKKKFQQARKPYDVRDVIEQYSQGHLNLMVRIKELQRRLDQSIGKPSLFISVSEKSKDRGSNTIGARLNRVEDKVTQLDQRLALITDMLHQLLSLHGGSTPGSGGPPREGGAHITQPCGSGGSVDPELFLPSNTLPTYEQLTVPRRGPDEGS
CHO parental ctr = thallium flux change in parental CHO cells, counter-screen for KCNQ2 inhibitor project. shares compounds with KCNQ2 block. hits give low values. activity change, % at 10 µM. 1,000 compounds, 14% hits. AID 493029, 2011
KCNQ2 patch conf = rat KCNQ2 channel inhibitors, confirmation, cell-based, automated patch clamp, single concentration; shares compounds with KCNQ2 block; KCNQ2-expressing cells, automated patch clamp current; calls only at 10 µM; 550 compounds, 49% hits; AID 588531, 2011
Each line names hits and unclear results; the compound was inactive in the other large screens (follow-up assays come after a bar, where shown). Rows were chosen to be rich in hits. Some 1.6% of all compounds tested hit in one or more screens of this group. Unless noted, how the calls were made is not given here.

Cc1cccc(NC(=S)NCc2ccc3c(c2)OCO3)c1	none
N#Cc1ccsc1NC(=O)CCN1CCN(C(c2ccccc2)c2ccccc2)CC1	none (no result: KCNQ2 pot)
O=C(Nc1cccc2ccccc12)c1nn(C23CC4CC(CC(C4)C2)C3)cc1[N+](=O)[O-]	KCNQ2 block -9.1 | KCNQ2 inh conf -29% | KCNQ1 spec inactive | CHO parental ctr inactive | KCNQ2 patch conf active
Cc1cccc(NC2=NC(=S)N(c3cccc(C(=O)O)c3)C23CCCCC3)c1	none (no result: KCNQ2 pot)
O=C(c1cnn(C(=O)c2ccc(O)cc2)c1)c1ccccc1O	none (no result: KCNQ2 pot)
CCc1cc(/C(Cc2ccc3ccccc3n2)=N\O)c(O)cc1O	KCNQ2 block -12 | KCNQ2 inh conf -35.0% | KCNQ1 spec -41.5% | CHO parental ctr -27.0% | KCNQ2 patch conf active
COc1cccc(CSc2nc3sc(C)c(C)c3c(=O)n2Cc2ccco2)c1	KCNQ2 block -8.81 | KCNQ2 inh conf -28.0% | KCNQ1 spec inactive | CHO parental ctr inactive | KCNQ2 patch conf inactive
CC1(C)CC2CC(C)(CN2C(=O)COC(=O)c2n[nH]c(=O)c3ccccc23)C1 (configuration not stated)	none (no result: KCNQ2 pot)
O=C(NCC(c1ccco1)N1CCc2ccccc2C1)C(=O)Nc1ccc(F)cc1F (configuration not stated)	KCNQ2 block -6.69 | KCNQ2 inh conf -25.5% | KCNQ1 spec inactive | CHO parental ctr inactive | KCNQ2 patch conf inactive
Cc1cccc(NC(=O)CN2C(=O)COc3ccc(Cl)cc32)c1	none (no result: KCNQ2 pot)
Cn1c(CSc2ncccn2)nnc1SCC(=O)N1CCCCCC1	none
NC(=S)N/N=C\c1ccc(-c2cccc(Cl)c2Cl)o1	none (no result: KCNQ2 pot)
CC1Oc2ccccc2N(CC(=O)N(Cc2ccccc2)Cc2ccccn2)C1=O (configuration not stated)	KCNQ2 block -7.2 | KCNQ2 inh conf -16% | KCNQ1 spec inactive | CHO parental ctr inactive | KCNQ2 patch conf active
CCOc1ccc(-c2nc(CSCC(=O)NC3CCCc4ccccc43)c(C)o2)cc1 (configuration not stated)	KCNQ2 block -8.8 | KCNQ2 inh conf -40% | KCNQ1 spec -37% | CHO parental ctr -36% | KCNQ2 patch conf active
O=C(NCCCn1ccnc1)c1cccc(S(=O)(=O)NCc2ccccc2)c1	none (no result: KCNQ2 pot)
Cc1[nH]n(-c2ccccc2)c(=O)c1CCO	none
COc1ccc(OCC(O)CN2CCc3ccccc3C2)cc1 (configuration not stated)	none
C=CCn1c(NCc2ccccc2OC)nc2ccccc21	none (no result: KCNQ2 pot)
Cc1ccc(C(C)NC(=O)c2ccncc2)cc1C (configuration not stated)	none
COc1ccccc1-c1cc(C(F)(F)F)n2ncc(C(=O)N3CCc4ccccc4C3)c2n1	KCNQ2 block -7.6 | KCNQ2 inh conf inactive | KCNQ1 spec inactive | CHO parental ctr inactive
c1ccc(N(c2ccccc2)c2nc(N3CCCC3)nc(-n3ccnc3)n2)cc1	none (no result: KCNQ2 pot)
COc1ccc(CNC(=O)C2CC(c3cc(C(F)(F)F)cc(C(F)(F)F)c3)=NO2)cc1 (configuration not stated)	none (no result: KCNQ2 pot)
O=C(Cc1ccccc1)NC1c2ccccc2-c2ccccc21	KCNQ2 block -6.75 | KCNQ2 inh conf inactive | KCNQ1 spec inactive | CHO parental ctr inactive
CCOc1ccc(S(=O)(=O)N(C)C2CCCCC2)cc1	none (no result: KCNQ2 pot)
CNS(=O)(=O)c1ccc2ccccc2c1	none (no result: KCNQ2 pot)
OCC1(CCc2ccccc2)CCCN(CCCc2ccccc2)C1 (configuration not stated)	KCNQ2 block -6.62 | KCNQ2 inh conf -35.5% | KCNQ1 spec -33.5% | CHO parental ctr -25.5% | KCNQ2 patch conf inactive
COc1cccc2[nH]c3c(=O)n(CCN(C)C)cnc3c12	none
O=C1CCC/C1=C\c1ccccc1	none
COc1ccc(C(CCNCc2ccc(N(C)C)cc2)c2ccccc2OC)cc1 (configuration not stated)	none (no result: KCNQ2 pot)
CC(C)[C@H](NC(=O)OCc1ccccc1)C(=O)OCC(=O)NCCc1ccccc1	KCNQ2 block -7.07 | KCNQ2 inh conf inactive | KCNQ1 spec inactive | CHO parental ctr inactive
O=C(/C=C/c1ccccc1Cl)N(c1ccccn1)C1CCCCC1	KCNQ2 block -7.44 | KCNQ2 inh conf inactive | KCNQ1 spec inactive | CHO parental ctr inactive
C=C(C)c1ccc(C(C)(C)NC(=O)N(Cc2ccccc2)Cc2ccco2)cc1	KCNQ2 block -6.9 | KCNQ2 inh conf -16% | KCNQ1 spec inactive | CHO parental ctr inactive | KCNQ2 patch conf inactive
CCOc1cc(/C=N/NC(=O)Cn2nc([N+](=O)[O-])cc2C)cc(Br)c1OCc1ccccc1C	none (no result: KCNQ2 pot)
CC(Oc1cccc(Cl)c1)C(=O)Nc1ccccc1C(=O)N1CCCCC1 (configuration not stated)	none (no result: KCNQ2 pot)
CCCOc1cccc(C2C(C(=O)c3ccco3)=C(O)C(=O)N2CCCn2ccnc2)c1 (configuration not stated)	none (no result: KCNQ2 pot)
O=C1N=C(N2CCc3ccccc3C2)S/C1=C\c1cccc(O)c1	none
CCc1nnc(NC(=O)CSc2nnc(-c3c[nH]c4ccccc34)n2CC)s1	none (no result: KCNQ2 pot)
Cc1cc(C)cc(NC(=O)C2CC3CCC2C3)c1 (configuration not stated)	none
CCOc1ccccc1CN1CCN(CC2=Cc3cc(OC)ccc3OC2)CC1CCO (configuration not stated)	none
CCOC(=O)c1cnc2ccc(C)cc2c1Sc1ccccc1	KCNQ2 block -7.1 | KCNQ2 inh conf -28% | KCNQ1 spec inactive | CHO parental ctr inactive | KCNQ2 patch conf active
COc1ccc(C)cc1NC(=O)CN(C)S(=O)(=O)c1cccs1	none (no result: KCNQ2 pot)
Cc1ccccc1OCC(=O)Nc1sc2c(c1C#N)CCC2	none (no result: KCNQ2 pot)
Cc1ccc(NC2=C/C(=N\S(=O)(=O)c3cccs3)c3ccccc3C2=O)c(C)c1	none (no result: KCNQ2 pot)
Cc1ccc(N2CCN(C(=O)c3cc(COc4c(C)cccc4C)on3)CC2)c(C)c1	none (no result: KCNQ2 pot)
Cc1ccc(C(C)C)c(OCCN)c1	none
CCOC(=O)c1c(NC(=O)CS(=O)(=O)c2cn(CC)c3ccccc23)sc2c1CCCC2	KCNQ2 block -11 | KCNQ2 inh conf -36% | KCNQ1 spec inactive | CHO parental ctr inactive | KCNQ2 patch conf active
CC(Oc1ccc(Cl)cc1)c1ccn[nH]1 (configuration not stated)	none (no result: KCNQ2 pot)
COc1cc2c(cc1NC(=O)CSc1ccc(C)cc1)oc1ccccc12	none (no result: KCNQ2 pot)
O=C(NCCc1ccccc1)c1oc2ccccc2c1COc1ccccc1	KCNQ2 block -8.96 | KCNQ2 inh conf -23.5% | KCNQ1 spec inactive | CHO parental ctr inactive | KCNQ2 patch conf inactive
N#Cc1c(NC2CCCCC2)nc(-c2ccco2)c2c1CCCC2	KCNQ2 block -7 | KCNQ2 inh conf -34% | KCNQ1 spec inactive | CHO parental ctr inactive | KCNQ2 patch conf inactive
Cn1c(-c2ccc(F)cc2)cnc1NCc1ccc(C#N)cc1	none (no result: KCNQ2 pot)

Source: PubChem (Johns Hopkins Ion Channel Center)
